Most compounds without a hit are left out; they make up all but 0.98% or so of the library.
Cardiac RTF inh = cardiac RTF calcium sensitivity inhibitors, primary screen, biochemical, IANBD-TnC fluorescence, EC70 calcium; Troponin I, cardiac muscle (Homo sapiens) + Troponin T, cardiac muscle (Homo sapiens) + …; inhibition, % at 7.15 µM; IANBD-labeled cardiac RTF, Ca2+ fluorescence; actives 0.12% (n = 340,000);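 active means inhibition above the mean inhibition of all tested compounds plus 3 SD, cut at about 17% in these data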;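 further: assay run at fixed EC70 calcium of 1.6 mM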
Keap1 Nrf2 FP = Keap1-Nrf2 protein-protein interaction inhibitors, primary screen, biochemical, fluorescence polarization, single point; Kelch-like ECH-associated protein 1 (Homo sapiens), Q14145; Keap1 Kelch-Nrf2 peptide fluorescence polarization, 1536-well; inhibition, % at 9.4 µM; actives 0.15% (n = 340,000); AID 504523, 2011; in the data active means inhibition above about 12%;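 further: human Keap1 Kelch domain with fluorescein labeled Nrf2 9mer peptide probe; higher means more block of Keap1 binding to Nrf2 peptide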
Target sequence (Q14145 whole entry, looked up, the tested form may be a part): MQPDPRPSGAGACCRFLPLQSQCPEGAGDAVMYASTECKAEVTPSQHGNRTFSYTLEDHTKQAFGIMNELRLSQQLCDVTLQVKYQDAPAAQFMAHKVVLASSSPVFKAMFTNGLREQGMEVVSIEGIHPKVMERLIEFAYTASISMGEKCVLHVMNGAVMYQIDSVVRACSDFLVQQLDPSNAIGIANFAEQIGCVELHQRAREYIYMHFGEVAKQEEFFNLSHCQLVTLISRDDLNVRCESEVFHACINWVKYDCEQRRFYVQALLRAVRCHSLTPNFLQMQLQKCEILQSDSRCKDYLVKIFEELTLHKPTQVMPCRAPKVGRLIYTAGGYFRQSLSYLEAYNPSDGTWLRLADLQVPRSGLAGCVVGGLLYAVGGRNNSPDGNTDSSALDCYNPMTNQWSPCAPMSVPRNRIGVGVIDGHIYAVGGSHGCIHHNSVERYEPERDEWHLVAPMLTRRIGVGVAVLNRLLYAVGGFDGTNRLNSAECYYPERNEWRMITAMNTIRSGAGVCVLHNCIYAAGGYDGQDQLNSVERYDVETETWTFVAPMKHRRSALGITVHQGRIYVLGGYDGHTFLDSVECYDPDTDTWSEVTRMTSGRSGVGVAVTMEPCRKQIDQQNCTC
C-LANA FP = inhibitors of KSHV C-LANA binding to DNA, primary screen, biochemical, fluorescence polarization, FAM-LBS DNA, MBP-C-LANA, single point; Kaposi's sarcoma herpesvirus LANA C-terminal domain (residues 932-1162) DNA binding; inhibition, % at 9 µM; actives 0.078% (n = 340,000); AID 504423, 2011;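 active means highest replicate inhibition at or above 60% at 9 µM, even if other replicates fall short; inactive means all replicates below 60% inhibition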
cardiac RTF act = cardiac RTF calcium sensitivity activators, primary screen, biochemical, IANBD-TnC fluorescence, EC20 calcium; activation, % at 7.2 µM; IANBD-labeled TnC RTF fluorescence at EC20 calcium; 0% EC20 calcium, 100% full calcium; AID 493008, 2010; actives 0.24% (n = 340,000);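 active means activation above the mean over all tested compounds plus 3 SD, cut at about 30% in these data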;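 further: rise in fluorescence read as greater calcium sensitivity of cardiac thin filaments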
LANA-H2A inh = blockers of LANA interaction with H2A/H2B – biochemical, FP readout, HTS, primary screen; actives 0.6% (n = 320,000); cell-free LANA-H2A/H2B peptide, fluorescence polarization; Protein LANA1 (Human herpesvirus 8 type P (isolate GK18)), Q9QR71; AID 2629, 2010; inhibition, % (no concentration beside the values); in the data active means inhibition mostly above about 10%, no sharp cut-off; inactive means mostly below about 6.7%
RTF inh confirm = cardiac RTF calcium sensitivity inhibitors, confirmation, biochemical, fluorescence readout | actives 8% (n = 360) | shares compounds with Cardiac RTF inh | reconstituted cardiac thin filaments | inhibition, % at 7.15 µM; in the data active means inhibition above about 18%
DNA intercal 2 = DNA intercalator detection, dose response, counter-screen for C-LANA DNA-binding inhibitor project, biochemical, dry powder; shares compounds with C-LANA FP; Acridine orange-DNA displacement, fluorescence polarization; AC50, µM (highest dose often 35 µM); 20 tested, under 10 active;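 active means signal drop with an AC50 no more than ten times the top valid dose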
Keap1 Kelch bind = Keap1 Kelch domain binders by thermal stabilisation, dose response, biophysical, thermal shift, RT-PCR instrument, cherry-pick; shares compounds with Keap1 Nrf2 FP; delta Tm; stronger effect = higher value; max delta Tm, degrees C; actives 8% (n = 400); AID 651823, 2012; in the data active means max delta Tm above about 0.48 degrees C
Sypro dye melt = Sypro Orange dye melt without protein, dose response, artefact control for Keap1-Nrf2 interaction inhibitor project, biochemical, thermal shift counterscreen, cherry-pick | 140 tested, under 10 active | shares compounds with Keap1 Nrf2 FP | Sypro Orange dye-only thermal melt, no protein, delta Tm; top dose 26 µM | delta Tm, degrees C (no concentration beside the values);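 active means at highest dose tested, delta Tm positive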
Numbers stand for hits; i = inactive; nt = no result given; + = active, no number.

SMILES	Cardiac RTF inh	Keap1 Nrf2 FP	C-LANA FP	cardiac RTF act	LANA-H2A inh	Keap1 Kelch bind	others
CC1(C)CC(=O)C(CO)=C(c2cccc3ccccc23)C1=O	i	i	i	i	i	nt
CCC(c1nnc(SC(C)C(=O)NC2CC2)n1-c1ccc(OC)cc1)N(C)C (configuration not stated)	i	i	i	i	i	nt
O=C(c1ccc2ccccc2n1)N1CCN(c2ccccc2)CC1	i	i	i	i	i	nt
CCCCN(C)CCC(=O)Nc1ccc(F)c(F)c1	17	i	i	i	i	nt	RTF inh confirm=i
CN(C)S(=O)(=O)c1cc(C(=O)NC2CCSc3ccccc32)ccc1Cl (configuration not stated)	nt	nt	nt	nt	nt	nt	DNA intercal 2=i
Cn1nc(-c2ccccc2)c2nc3ccccc3nc21	i	53.7	i	52.5	95.4	i	Sypro dye melt=i
CCCN(CCO)CCCc1ccccc1	i	i	i	i	i	nt
O=C(COC(=O)c1ccncc1)Nc1cccc2ccccc12	i	14.1	i	i	i	i
OCc1ncc(-c2ccccc2)s1	i	i	i	i	i	nt
O=C(O)c1ccc(-n2cccc2/C=C2/NC(=O)N(c3ccccc3)C2=O)cc1	17	i	i	i	i	nt	RTF inh confirm=i
CCOC(=O)N1CCN(C(=O)c2cc3c(=O)n4cccc(C)c4nc3s2)CC1	i	i	i	i	i	nt
CC(=O)c1c[nH]c(C(=O)NCC2CCCO2)c1 (configuration not stated)	i	i	i	i	i	nt
N#Cc1ccccc1CN1C(=O)S/C(=C/c2cccn2-c2ccc(C(=O)O)cc2)C1=O	i	i	i	i	i	nt
Cc1cc(=O)oc2cc(OCC(O)Cn3ccnc3)ccc12 (configuration not stated)	i	i	i	i	i	nt
O=C(NNC(=O)c1cc(S(=O)(=O)N2CCOCC2)c(Cl)cc1Cl)c1ccccc1F	i	i	i	i	i	nt
CCOc1ccc(NC(=O)CCN2C(=O)CSc3ccccc32)cc1	i	i	i	i	i	nt
COc1[nH]c(/N=C/c2ccccc2)c(C#N)c1C#N	i	78	102	106	44	i
O=C(CN1C(=O)COc2ccccc21)NCc1ccc(C(=O)O)cc1	i	i	i	i	i	nt
NC(=O)COc1ccc(NC(=O)CC23CC4CC(CC(C4)C2)C3)cc1	i	22.3	i	i	i	i
O=C1/C(=C/C=C/c2ccco2)SC(=S)N1NS(=O)(=O)c1ccccc1	71	28	110	i	i	1.3	RTF inh confirm=i
O=C(c1ccccc1F)N1CCN(Cc2ccc3c(c2)OCO3)CC1	i	i	i	i	i	nt
O=C(NCc1cccc(F)c1)c1cccc2c1C(=O)c1ccc(N3CCCC3)cc1S2(=O)=O	i	14.6	i	76.1	25.2	i
CC1(CCC(=O)N2CCCC(N3CCN(c4ccc(F)cc4)CC3)C2)CC1 (configuration not stated)	i	i	i	i	i	nt
O=C(O)c1cc(N2N=C(C(F)(F)F)/C(=C/C=C/c3ccco3)C2=O)ccc1Cl	111	21	113	i	nt	0.68	RTF inh confirm=57;DNA intercal 2=i
Nc1c(/C=C2\C=CC(=O)C(O)=C2)c(=O)nc2sc(CC(=O)N3CCCCC3)nn12	nt	nt	nt	nt	nt	nt	DNA intercal 2=i
SMILES	Cardiac RTF inh	Keap1 Nrf2 FP	C-LANA FP	cardiac RTF act	LANA-H2A inh	Keap1 Kelch bind	others
Cc1nnc(NC(=O)c2ccc3c(c2)NC(=O)CS3)s1	i	17.5	i	i	i	i
Cc1ccc(S(=O)(=O)N2CCN(C(=O)c3ccc4nc[nH]c4c3)CC2)cc1	i	i	i	i	i	nt
Clc1ccc(-c2nnc3sc(-c4ccc(Br)o4)nn23)cc1	i	i	107	i	46	nt	DNA intercal 2=i
CC(C(=O)O)N1C(=O)/C(=C/C=C/c2ccco2)SC1=S (configuration not stated)	87	13	104	i	i	0.77	RTF inh confirm=40;Sypro dye melt=i
CC[n+]1c(C)sc2c3ccsc3ccc21	i	i	i	i	i	nt
CCN1C(=O)c2cccc3c(N)ccc(c23)C1=O	i	38	i	+	i	i
N#CC1=C(N)Oc2cc(N)ccc2C1c1cccc(Br)c1 (configuration not stated)	i	i	i	i	i	nt
CC1CCN(c2ccc3c(c2)S(=O)(=O)c2ccccc2C3=O)CC1	i	20.9	i	i	i	i
COc1ccc(NC(=O)CN(C)CC(=O)NCc2ccc(C)cc2)cc1	i	i	i	i	i	nt
O=C1CCCC(O)=C1N=Nc1ccc(C(=O)O)cc1	i	i	71	i	i	nt	DNA intercal 2=i
CC1CCCCC1NS(=O)(=O)c1ccc2c(c1)CC(=O)N2C (configuration not stated)	i	i	i	i	i	nt
COc1ccc(-c2cc(C(F)(F)F)c3c(N)c(C(=O)NCCSC)sc3n2)cc1	i	29	i	63	i	i	DNA intercal 2=i;Sypro dye melt=i
O=C(COC(=O)/C=C/c1cccc(Cl)c1)NC1CCCC1	i	i	i	i	i	nt
COc1cccc(N2C(=NC(=O)CCC3CCCC3)SC3CS(=O)(=O)CC32)c1 (configuration not stated)	i	i	i	i	i	nt
CCN(CC)S(=O)(=O)c1ccc(C(=O)OCCN2C(=O)c3cccc4c(N5CCOCC5)ccc(c34)C2=O)cc1	i	27.1	i	i	26.5	i
CC(C)Cn1c(/C=C/c2ccco2)nc2ccccc21	18	i	i	i	i	nt	RTF inh confirm=i
COc1ccccc1NC(=O)C(C)OC(=O)C1COc2ccccc2O1 (configuration not stated)	i	21.9	i	i	20.6	i
COc1cc2ccccc2nn1	i	i	i	i	i	nt
O=C1/C(=C/c2ccccc2)Oc2cc(OC(=O)N3CCOCC3)ccc21	i	i	i	i	i	nt
